From PubChem BioAssay
RORg inh – inhibitors of mouse ROR gamma transcriptional activity; hit rate 5.4% among 310,000; Potency, µM (doses to about 53.6 µM), inactives show at the highest dose activity change, negative = inhibition, usual class: inhibitors; Drosophila S2 Gal4-RORgamma UAS-luciferase reporter, 20 h; P51450; AID 2551; further: potency means the concentration at half of the fitted maximal effect; nearly all actives have a fitted effect of over 60% in size
Target sequence (P51450 whole entry, looked up, the tested form may be a part): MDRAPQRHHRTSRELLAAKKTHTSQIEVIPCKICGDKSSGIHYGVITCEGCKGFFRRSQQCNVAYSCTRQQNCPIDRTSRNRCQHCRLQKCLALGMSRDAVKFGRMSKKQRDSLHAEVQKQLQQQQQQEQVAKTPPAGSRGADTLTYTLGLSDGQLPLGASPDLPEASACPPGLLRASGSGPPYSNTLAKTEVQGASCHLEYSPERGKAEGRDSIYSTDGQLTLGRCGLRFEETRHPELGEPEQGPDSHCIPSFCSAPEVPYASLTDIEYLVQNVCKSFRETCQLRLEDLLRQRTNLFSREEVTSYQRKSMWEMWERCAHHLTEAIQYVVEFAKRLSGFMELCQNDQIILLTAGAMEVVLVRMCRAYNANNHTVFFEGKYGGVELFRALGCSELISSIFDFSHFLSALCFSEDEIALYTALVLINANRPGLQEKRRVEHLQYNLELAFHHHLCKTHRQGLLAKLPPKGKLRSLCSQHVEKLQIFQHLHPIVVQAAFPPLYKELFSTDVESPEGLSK
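Using a luciferase readout, inhibitors were identified by reduced reporter activity in Drosophila cells coexpressing a copper-inducible Gal4–ROR gamma fusion and UAS-driven Photinus luciferase, incubated 20 hr after 700 uM copper sulfate.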
TDP1 cell noCPT – qHTS for Inhibitors of human tyrosyl-DNA phosphodiesterase 1 (TDP1): qHTS in cells in absence of CPT; DT40 Tdp1-/- hTDP1 cells, no CPT, ATP luminescence, 48 h; Potency, µM (highest dose often 46.2 µM), for inactives: at the highest dose activity change, negative = growth inhibition, usual class: inhibitors; hit rate 15% among 420,000; AID 686978, 2013; further: potency means the concentration at half of the fitted maximal effect; nearly all actives have a fitted effect of over 55% in size
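Stably hTDP1-transfected Tdp1-null chicken DT40 cells were treated with library compounds minus camptothecin and grown for at least 48 hr at 37 °C, after which cellular ATP was quantified by luminescence.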
IL-1B inflam inh – blocks inflammasome-driven IL-1 beta release; hit rate 4.7% among 360,000; activity change, % at 57.5 µM; THP-1 LPS/ATP IL-1B secretion, AlphaLISA, 16 h; active compounds read low; in the data active means activity change below about -50%; inconclusive means mostly about -30% to -49%
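Secreted IL-1B measured by AlphaLISA bead assay after 16 h compound exposure of THP-1 cells; compounds (final up to 57.5 uM) added 1 h before LPS (250 ng/mL) and ATP (1.25 mM) stimulation; lower signal means less secretion.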
ELG1 repair inh – blocks ELG1-dependent DNA repair in HEK293T cells; HEK293T ELG1-luciferase reporter, luminescence, 16 h; DNA damage induced by 5-fluorouridine; Potency, µM (highest dose often 46.1 µM), inactives show top-dose activity change, negative = inhibition, actives largely listed as inhibitors; hit rate 2.3% among 330,000; AID 504467; further: potency means the concentration at half of the fitted maximal effect; nearly all actives have a fitted effect of over 55% in size
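In this reporter screen, reduction of luminescence relative to DMSO vehicle indicated activity. Compounds and 5-fluorouridine were added together to 2,000 cells per well, incubated for 16 hr at 37 °C, then developed with ONE-Glo.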
Gal4-VP16 FLuc – Gal4-VP16 reporter inhibition counter-screen | hit rate 3.5% among 310,000 | Drosophila S2 Gal4-VP16 UAS-luciferase, luminescence, 20 h | Potency, µM (titrated, usually from 53.6 µM), without a hit: at the top dose activity, negative = inhibition, actives largely listed as inhibitors;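 further: Gal4-VP16 expression switched on by copper sulfate through the metallothionein promoter; potency means the concentration at half of the fitted maximal effect; nearly all actives have a fitted effect of over 50% in size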
DT40 TDP1 CPT – DT40-hTDP1 cell growth loss with CPT; hit rate 12% among 420,000; Potency, µM (highest dose often 46.2 µM), without a hit: at the top dose activity change, negative = growth inhibition, actives largely listed as inhibitors; chicken DT40 Tdp1-/-;hTDP1 cells + 20 nM CPT, ATP luminescence, 48 h; further: potency means the concentration at half of the fitted maximal effect; nearly all actives have a fitted effect of over 55% in size
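Chicken DT40 Tdp1-/- cells complemented with human TDP1, 400 cells/well, exposed to compounds plus 20 nM camptothecin for at least 48 h at 37 C; viability read as ATP content by CellTiter-Glo luminescence.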
* marks the source's active call; other numbers are inactive results. A selection: hits, their analogues and other compounds. The true share with any hit is near 21%. Unless noted, the call rests on the fitted dose curve; in most records, active means well fitted curve in the direction sought with a large enough effect; inconclusive means small, poorly fitted or top-dose-only effect, or another doubt; inactive means no such curve, though single readings can be large; an effect the other way counts as inactive or inconclusive. On the % scale 0 is the no-effect control and ±100 the full control effect.

O=C(NCC1CCCO1)c1cccc2c1C(=O)c1ccc(N3CCC(Cc4ccccc4)CC3)cc1S2(=O)=O (stereo not drawn) was read as TDP1 cell noCPT 21µM*, IL-1B inflam inh 43, ELG1 repair inh 2.6µM* and DT40 TDP1 CPT inconclusive.
`O=C(COc1ccc(Br)cc1)N(Cc1nnc(-c2ccccc2Cl)o1)C1CC1` gave TDP1 cell noCPT 23µM*, IL-1B inflam inh -4 and DT40 TDP1 CPT 23µM*.
`COc1ccccc1NC(=O)C(=O)NNS(=O)(=O)c1ccc2ccccc2c1` gave RORg inh -9%, TDP1 cell noCPT 26µM*, IL-1B inflam inh 0, ELG1 repair inh 1%, Gal4-VP16 FLuc 5% and DT40 TDP1 CPT 23µM*.
COC(=O)c1cn(C(=O)c2ccc(F)cc2)c2ccccc12 was read as TDP1 cell noCPT 2%, IL-1B inflam inh -14, ELG1 repair inh inconclusive and DT40 TDP1 CPT -3%.
For Cc1onc(-c2c(Cl)cccc2Cl)c1C(=O)O/N=C(\C#N)c1ccccc1 the results were RORg inh 15%, TDP1 cell noCPT -20%, IL-1B inflam inh -13, ELG1 repair inh 18%, Gal4-VP16 FLuc -10% and DT40 TDP1 CPT -7%.
`O=C(NCCCN1CCOCC1)c1cc(-c2ccc(Br)cc2)on1` gave RORg inh inconclusive, TDP1 cell noCPT -28%, IL-1B inflam inh -62*, ELG1 repair inh inconclusive, Gal4-VP16 FLuc -18% and DT40 TDP1 CPT inconclusive.
Cc1cc(C)cc(C(=O)N2CC(C)SC2=Nc2cccc(S(=O)(=O)N(C)C)c2)c1 (stereo not drawn) was read as RORg inh inconclusive, TDP1 cell noCPT inconclusive, IL-1B inflam inh -2, ELG1 repair inh -8%, Gal4-VP16 FLuc -15% and DT40 TDP1 CPT inconclusive.
COc1cccc(NS(=O)(=O)c2ccc3[nH]cc(C(=O)NC4CCCCC4)c(=O)c3c2)c1 was read as TDP1 cell noCPT 18µM* and DT40 TDP1 CPT 18µM*.
`OC(CNc1ccnc2cc(Cl)ccc12)CNC1CCCCC1` (stereo not drawn) gave TDP1 cell noCPT 16µM*, IL-1B inflam inh -114* and DT40 TDP1 CPT 18µM*.
`O=C(C[n+]1cc(-c2ccccc2)n2c1CCCCC2)c1ccc(Cl)cc1` gave RORg inh 28%, TDP1 cell noCPT 16µM*, IL-1B inflam inh -76*, ELG1 repair inh 5%, Gal4-VP16 FLuc inconclusive and DT40 TDP1 CPT 21µM*.
For COCn1cnc(-c2ccccc2)c1-c1ccccc1 the results were TDP1 cell noCPT inconclusive, IL-1B inflam inh -13 and DT40 TDP1 CPT -25%.
COc1cc2c(cc1OC)/C(=C/C(=O)N1CCOCC1)NC(C)(C)C2 was read as RORg inh 31%, TDP1 cell noCPT -24%, IL-1B inflam inh inconclusive, ELG1 repair inh 2%, Gal4-VP16 FLuc -13% and DT40 TDP1 CPT 17%.
c1ccc(-c2nnc(-c3ccco3)o2)cc1 was read as RORg inh -34%, TDP1 cell noCPT -3%, IL-1B inflam inh 4, ELG1 repair inh inconclusive, Gal4-VP16 FLuc inconclusive and DT40 TDP1 CPT -3%.
Screening CN(C)c1ccc(-c2ccc([C@H]3[C@@H]4C=CCC[C@@]4(C)C(=O)N3Cc3ccccc3)c(F)c2)cc1 returned RORg inh 14%, TDP1 cell noCPT 18µM*, IL-1B inflam inh 0, ELG1 repair inh 0%, Gal4-VP16 FLuc -3% and DT40 TDP1 CPT 23µM*.
COc1cc(OC)c(-n2cc(-c3ccc(OC)c(OC)c3)[nH]c2=S)cc1Cl was read as RORg inh 7.9µM*, TDP1 cell noCPT -6%, IL-1B inflam inh inconclusive, ELG1 repair inh 3%, Gal4-VP16 FLuc 16µM* and DT40 TDP1 CPT -12%.
